PubChem BioAssay (Tox21)
Inconclusive results are not listed. Calls of active or inactive are those of the source. Unless noted, calls follow the shape of the dose curve; as a rule, active = well fitted curve in the direction sought with a large enough effect in the repeat runs; inconclusive = weak or mixed curves; inactive = no such curve, though single readings can be large; an effect the other way counts as inactive or inconclusive.

How the values were obtained:
[1] = qHTS assay to identify small molecule agonists of the estrogen receptor alpha (ER-alpha) signaling pathway in the presence of an antagonist - cell viability counter screen (AID 1259386);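 also: series mostly up to about 92 µM; cells exposed to compounds for 22 h at 37 °C before the viability read; nearly all actives have a fitted effect of over 30% in size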
Summary of the method: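 VM7Luc4E2 cells (endogenous full-length ER-alpha, 4×ERE-luciferase) were held 5 days in phenol red-free medium with 10% charcoal-stripped FBS, plated, then given 10.0nM ICI-182,780 and compounds at 15 concentrations for 22hr at 37C; viability read by CellTiter-Fluor fluorescence.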

[2] = target: Progesterone receptor (Homo sapiens) (UniProt P06401); assay: qHTS assay to identify small molecule agonists of the progesterone receptor (PR) signaling pathway (AID 1346784; calls by dose curve; also: nearly all actives have a fitted effect of over 30% in size)
Summary of the method: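 Using charcoal-stripped serum (2%) to limit endogenous steroids, PR-UAS-bla HEK 293T cells received compounds for 16 hr at 37C after 6 hr plating; beta-lactamase FRET fluorescence was recorded following 2 hr substrate loading at room temperature.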

[3] = qHTS assay to identify small molecule antagonists of the progesterone receptor (PR) signaling pathway - cell viability counter screen (AID 1346798); also: series mostly up to about 92 µM; nearly all actives have a fitted effect of over 50% in size
Summary of the method: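 ATP content as viability readout: CellTiter-Glo luminescence, 30 min room temperature, in PR-UAS-bla HEK293T cells after 16 hr compound/R5020 treatment at 37C and 5% CO2.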

[4] = qHTS assay to identify small molecule agonists of the progesterone receptor (PR) signaling pathway - cell viability counter screen (AID 1346799; calls by dose curve; also: nearly all actives have a fitted effect of over 45% in size)
Summary of the method: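 Cytotoxicity in PR-bla HEK293T cells: 16 h compound, 37C; CellTiter-Glo added post-FRET read; luminescence after 30 min RT.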

[5] = qHTS assay to identify small molecule antagonists of the TGF-beta/Smad signaling pathway - cell viability counter screen (AID 1346824); also: nearly all actives have a fitted effect of over 50% in size
Summary of the method: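 Cytotoxicity counter-screen run in the same wells as the beta-lactamase Smad reporter read: CellTiter-Glo luminescence after 30 min at room temperature. HEK 293T SBE-bla cells had 5 hr compound exposure at 37 C with TGF-beta1 (0.25 ng/mL stock).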

[6] = qHTS assay to identify small molecule agonists of the TGF-beta/Smad signaling pathway - cell viability counter screen (AID 1346829); also: top concentration of the series differs between compounds; nearly all actives have a fitted effect of over 45% in size
Summary of the method: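 SBE-bla HEK 293T cells plated overnight, compound exposure 5 hr at 37 C. Viability read in the same wells by CellTiter-Glo luminescence after 30 min at room temperature, following the beta-lactamase read.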

[7] = qHTS assay to identify small molecule agonists of the TGF-beta/Smad signaling pathway (AID 1346859; active = well fitted activation curve with a large enough effect in the signal ratio in the repeat runs, not every such curve was filed as active; the % refers to the signal ratio; also: series mostly up to about 77 µM)
Summary of the method: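 Stable Smad binding element-beta-lactamase HEK 293T cells; 5 hr compound exposure at 37 C under 5% CO2; 2 hr room-temperature substrate step; fluorescence excited at 405 nm, collected at 460 nm and 530 nm.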

[8] = target: Thyrotropin-releasing hormone receptor (Homo sapiens) (UniProt P34981); assay: qHTS assay to identify small molecule antagonists of the thyrotropin-releasing hormone receptor (TRHR) signaling pathway (AID 1346877; active = well fitted inhibition curve with a large enough effect in the repeat runs, not every such curve was filed as active; also: series mostly up to about 51 µM)
Summary of the method: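 TRHR-expressing HEK293 cells were seeded, cultured 18 h at 37 °C, then loaded with calcium dye for 2 h. Compounds were pre-incubated 5 min at room temperature before 1 nM TRH (final) was added, and kinetic fluorescence was recorded for 3 min.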

[9] = target: Thyrotropin-releasing hormone receptor (Homo sapiens) (UniProt P34981); assay: qHTS assay to identify small molecule agonists of the thyrotropin-releasing hormone receptor (TRHR) signaling pathway (AID 1346891; calls by dose curve; also: series mostly up to about 58 µM)
Summary of the method: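 In 1536-format, 1500 TRHR-Hek293 cells per well grew 18 h, took up calcium dye for 2 h at 37 °C, received compound, and were read kinetically; 15-point titrations, triplicates.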

[10] = Human pregnane X receptor (PXR) small molecule agonists, qHTS cell viability counter screen (AID 1346977); also: nearly all actives have a fitted effect of over 50% in size
Summary of the method: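 Readout is CellTiter-Fluor fluorescence from PXR-Luc HepG2 cells. Plated cells rested 5hr, then were treated with compounds for 24hr at 37C and 5% CO2, with reagent present during the last hour.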

[11] = Caspase-3/7 induction in HepG2 cells by small molecules, qHTS assay (AID 1346978); also: nearly all actives have a fitted effect of over 15% in size
Summary of the method: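 Caspase-3/7 induction was measured by Caspase-Glo 3/7 luminescence (30 min, room temperature) after a 17 hr compound exposure of wild-type HepG2 cells seeded at 2,000 per well and pre-incubated 5 hr.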

[12] = Caspase-3/7 induction in CHO-K1 cells by small molecules, qHTS cell viability counter screen (AID 1346979); also: nearly all actives have a fitted effect of over 35% in size
Summary of the method: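 To flag cytotoxic compounds, treated CHO-K1 wild-type cells were given CellTiter-Fluor at 16hr and read fluorescently after 1hr at 37C; the caspase-3/7 luminescence was measured in these same wells.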

[13] = Caspase-3/7 induction in HepG2 cells by small molecules, qHTS cell viability counter screen (AID 1346981); also: series mostly up to about 92 µM; nearly all actives have a fitted effect of over 30% in size
Summary of the method: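 Wild-type HepG2 cells (2,000/well) were allowed to settle for 5 hr at 37 C, 5% CO2, then dosed with compounds in DMSO by pin transfer. After 16 hr at 37 C, CellTiter-Fluor was added and fluorescence read 1 hr later.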

[14] = target: Nuclear receptor subfamily 1 group I member 2 (Homo sapiens) (UniProt O75469); assay: Human pregnane X receptor (PXR) small molecule agonists, qHTS assay (AID 1346982); also: nearly all actives have a fitted effect of over 35% in size; also: potency is read from the fitted curve at half-maximal effect
Summary of the method: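 PXR-Luc HepG2 cells (CYP3A4 promoter-driven luciferase) were seeded in medium with 5% charcoal-stripped FBS, left 5 hr at 37 C, then exposed to compounds in DMSO for 24 hr. Luminescence was read after ONE-Glo addition.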

[15] = target: Progesterone receptor (Homo sapiens) (UniProt P06401); assay: qHTS assay to identify small molecule antagonists of the progesterone receptor (PR) signaling pathway (AID 1346795; active = well fitted inhibition curve with a large enough effect in the signal ratio in the repeat runs, not every such curve was filed as active; the % refers to the signal ratio)
Summary of the method: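 Inhibition of R5020-induced (1 nM final) beta-lactamase reporter signal in PR-UAS-bla HEK293T cells was scored by FRET fluorescence after overnight (16 hr) compound treatment.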

[16] = Caspase-3/7 induction in CHO-K1 cells by small molecules, qHTS assay (AID 1346980); also: nearly all actives have a fitted effect of over 15% in size
Summary of the method: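 Luminescent Caspase-Glo 3/7 read (30min, room temperature) quantified apoptosis induction. Cells were wild-type CHO-K1, treated with compound for 17hr at 37 C and 5% CO2.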

[17] = target: Cytochrome P450 2D6 (Homo sapiens) (UniProt P10635); assay: Cytochrome P450 Family 2 Subfamily D Member 6 (CYP2D6) small molecule antagonists: luciferase reporter qHTS assay (AID 1671196); also: nearly all actives have a fitted effect of over 50% in size; also: potency is read from the fitted curve at half-maximal effect
Summary of the method: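 CYP2D6 enzyme–substrate mix was held with compound for 10 min at room temperature, then NADPH regeneration solution was added and the reaction ran 1 h at room temperature. Luciferin product was detected by luminescence after 20 min with detection reagent.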

[18] = target: Nuclear receptor subfamily 1 group I member 2 (Rattus norvegicus) (UniProt Q9R1A7); assay: Rat pregnane X receptor (rPXR) activation by small molecules, qHTS assay (AID 1346983); conditions: rPXR luciferase reporter cells, One-Glo luminescence, 24 h; max activation: hits give high values; also: nearly all actives have a fitted effect of over 20% in size
Summary of the method: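 Luminescent readout (One-Glo luciferase, 30 min room temperature) followed 24 hr compound treatment at 37 C of rPXR cells plated 2,000 per well and preincubated 5hr; qHTS format with compounds delivered in DMSO.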

[19] = target: Nuclear receptor subfamily 1 group I member 2 (Homo sapiens) (UniProt O75469); assay: Human pregnane X receptor (PXR) activation by small molecules, qHTS assay (AID 1346985); also: nearly all actives have a fitted effect of over 40% in size
Summary of the method: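 DPX-2 cells (HepG2 co-transfected with a PXR response element and a CYP3A4-promoter luciferase construct) were seeded at 2,000 per well, rested 5 hr at 37C, then exposed to DMSO-dissolved compounds for 24 hr. Activation was read as luciferase luminescence.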

[20] = target: Nuclear receptor subfamily 1 group I member 2 (Homo sapiens) (UniProt O75469); assay: CYP3A4 induction through human pregnane X receptor (PXR) by small molecules, qHTS assay (AID 1346984); also: nearly all actives have a fitted effect of over 40% in size
Summary of the method: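 DPX-2 cells (HepG2 co-transfected with PXR and CYP3A4 promoter-luciferase) treated with compounds 24 h at 37C; luciferin-IPA CYP3A4 substrate 3uM final added for 3 h, then One-Glo; luminescence read. qHTS format.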
% is scaled to controls: 0 for no effect and ±100 for the full control effect.

Nuclear receptor subfamily 1 group I member 2 (Homo sapiens), sequence (O75469 whole entry, looked up): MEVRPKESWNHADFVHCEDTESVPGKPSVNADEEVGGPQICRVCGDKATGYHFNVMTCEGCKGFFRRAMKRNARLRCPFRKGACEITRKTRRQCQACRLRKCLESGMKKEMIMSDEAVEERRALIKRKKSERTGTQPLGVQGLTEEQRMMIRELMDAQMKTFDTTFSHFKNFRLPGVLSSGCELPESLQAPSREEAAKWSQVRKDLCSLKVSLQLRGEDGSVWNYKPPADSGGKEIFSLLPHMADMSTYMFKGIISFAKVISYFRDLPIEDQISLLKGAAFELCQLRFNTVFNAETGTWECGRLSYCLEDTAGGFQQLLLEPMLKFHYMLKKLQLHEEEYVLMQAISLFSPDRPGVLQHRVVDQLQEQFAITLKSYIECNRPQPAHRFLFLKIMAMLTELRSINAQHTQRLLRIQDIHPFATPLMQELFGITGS
Thyrotropin-releasing hormone receptor (Homo sapiens), sequence (P34981 whole entry, looked up): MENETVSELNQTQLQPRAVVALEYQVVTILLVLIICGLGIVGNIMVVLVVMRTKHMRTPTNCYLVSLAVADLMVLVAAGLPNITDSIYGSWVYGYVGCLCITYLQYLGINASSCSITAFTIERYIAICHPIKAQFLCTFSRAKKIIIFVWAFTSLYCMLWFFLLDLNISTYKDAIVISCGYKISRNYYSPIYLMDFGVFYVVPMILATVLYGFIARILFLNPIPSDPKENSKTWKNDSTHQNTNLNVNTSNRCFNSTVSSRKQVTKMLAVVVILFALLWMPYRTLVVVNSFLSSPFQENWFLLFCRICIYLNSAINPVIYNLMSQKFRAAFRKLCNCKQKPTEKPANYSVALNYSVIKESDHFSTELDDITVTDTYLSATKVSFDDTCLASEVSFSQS
Cytochrome P450 2D6 (Homo sapiens), sequence (P10635 whole entry, looked up): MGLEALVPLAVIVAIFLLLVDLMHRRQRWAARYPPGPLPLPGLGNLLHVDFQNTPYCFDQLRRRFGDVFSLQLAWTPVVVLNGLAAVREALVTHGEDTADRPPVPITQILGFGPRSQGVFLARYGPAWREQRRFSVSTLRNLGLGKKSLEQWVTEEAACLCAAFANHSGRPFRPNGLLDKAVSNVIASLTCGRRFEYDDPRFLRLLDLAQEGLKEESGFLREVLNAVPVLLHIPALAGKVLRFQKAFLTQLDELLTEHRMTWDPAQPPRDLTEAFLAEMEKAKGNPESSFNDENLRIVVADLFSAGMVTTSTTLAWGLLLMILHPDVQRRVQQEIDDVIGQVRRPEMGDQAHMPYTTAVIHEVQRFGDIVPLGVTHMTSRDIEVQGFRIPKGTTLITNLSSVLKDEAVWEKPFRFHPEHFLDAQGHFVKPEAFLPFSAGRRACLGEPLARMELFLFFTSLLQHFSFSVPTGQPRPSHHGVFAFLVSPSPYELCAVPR
Progesterone receptor (Homo sapiens), sequence (P06401 whole entry, looked up): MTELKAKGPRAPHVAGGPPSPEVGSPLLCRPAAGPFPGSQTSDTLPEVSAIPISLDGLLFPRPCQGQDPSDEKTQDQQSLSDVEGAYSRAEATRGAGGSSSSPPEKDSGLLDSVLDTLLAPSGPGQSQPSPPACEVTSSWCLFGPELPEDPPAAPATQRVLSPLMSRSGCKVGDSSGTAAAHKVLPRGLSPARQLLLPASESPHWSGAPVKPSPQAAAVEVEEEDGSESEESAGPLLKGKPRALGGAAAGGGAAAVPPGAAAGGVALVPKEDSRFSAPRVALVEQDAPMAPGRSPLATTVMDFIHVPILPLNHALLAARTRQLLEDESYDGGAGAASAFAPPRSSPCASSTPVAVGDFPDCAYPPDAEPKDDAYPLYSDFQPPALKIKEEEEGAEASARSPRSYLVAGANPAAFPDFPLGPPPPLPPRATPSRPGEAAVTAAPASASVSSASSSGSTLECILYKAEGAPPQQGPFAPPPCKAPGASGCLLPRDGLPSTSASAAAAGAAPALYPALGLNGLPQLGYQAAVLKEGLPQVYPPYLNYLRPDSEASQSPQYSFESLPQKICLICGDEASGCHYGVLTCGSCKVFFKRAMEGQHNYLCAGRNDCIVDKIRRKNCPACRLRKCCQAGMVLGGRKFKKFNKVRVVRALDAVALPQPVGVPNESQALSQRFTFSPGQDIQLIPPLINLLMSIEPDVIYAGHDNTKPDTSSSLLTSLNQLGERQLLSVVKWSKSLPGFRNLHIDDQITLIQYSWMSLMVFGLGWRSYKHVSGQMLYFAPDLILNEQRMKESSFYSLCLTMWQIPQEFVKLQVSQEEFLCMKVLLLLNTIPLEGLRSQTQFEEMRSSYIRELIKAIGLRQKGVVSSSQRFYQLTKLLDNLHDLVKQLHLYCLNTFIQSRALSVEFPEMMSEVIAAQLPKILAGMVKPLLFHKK
Nuclear receptor subfamily 1 group I member 2 (Rattus norvegicus), sequence (Q9R1A7 whole entry, looked up): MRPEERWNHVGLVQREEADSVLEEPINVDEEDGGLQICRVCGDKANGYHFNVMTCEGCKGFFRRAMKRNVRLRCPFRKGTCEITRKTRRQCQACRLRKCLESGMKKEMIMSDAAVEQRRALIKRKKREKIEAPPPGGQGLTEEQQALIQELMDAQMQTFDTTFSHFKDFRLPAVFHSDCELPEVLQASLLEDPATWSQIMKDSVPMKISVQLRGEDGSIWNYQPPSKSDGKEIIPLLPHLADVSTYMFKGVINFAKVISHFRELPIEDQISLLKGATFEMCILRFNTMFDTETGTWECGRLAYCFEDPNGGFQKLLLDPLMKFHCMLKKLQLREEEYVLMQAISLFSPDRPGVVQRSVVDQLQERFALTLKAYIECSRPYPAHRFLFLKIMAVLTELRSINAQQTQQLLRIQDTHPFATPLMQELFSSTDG

Cc1ccc2c(ccc3ccccc32)c1
active: Potency [14] 54.6 µM
inactive: Potency [1] | outcome [2] | Potency [3] | Potency [4] | Potency [5] | Potency [6] | outcome [7] | outcome [8] | Potency [9] | Potency [10] | outcome [11] | Potency [12] | Potency [13]

CCCCCCCCCC(=O)OCC
inactive: Potency [1] | outcome [2] | Potency [15] | Potency [3] | Potency [5] | Potency [6] | outcome [7] | Potency [10] | outcome [11] | Potency [12] | Potency [16] | Potency [13] | Potency [14] | Potency [17]

NC(=S)N/N=C/c1cccnc1
inactive: Potency [1] | outcome [2] | Potency [15] | Potency [3] | Potency [5] | Potency [6] | outcome [8] | Potency [9] | Potency [10] | outcome [11] | Potency [12] | Potency [16] | Potency [13] | Potency [14] | max activation [18] -5.63% | Potency [19] | Potency [17]

CC1(C)[C@H]2CC[C@]1(C)[C@H](O)C2
inactive: Potency [1] | outcome [2] | Potency [15] | Potency [3] | Potency [5] | Potency [6] | outcome [8] | Potency [9] | Potency [10] | outcome [11] | Potency [12] | Potency [16] | Potency [13] | Potency [14] | max activation [18] -0.529% | Potency [20] | Potency [19] | Potency [17]

ClC(Cl)(Cl)c1ccc(C(Cl)(Cl)Cl)cc1
inactive: Potency [1] | outcome [2] | Potency [15] | Potency [4] | Potency [5] | Potency [6] | outcome [7] | Potency [9] | Potency [10] | outcome [11] | Potency [12] | Potency [16] | Potency [13] | Potency [14]

CN(c1nccc(=O)[nH]1)C1CCN(c2nc3ccccc3n2Cc2ccc(F)cc2)CC1
active: Potency [17] 12.3 µM
inactive: Potency [1] | outcome [2] | Potency [15] | Potency [4] | Potency [5] | Potency [6] | outcome [7] | outcome [8] | Potency [9] | Potency [10] | outcome [11] | Potency [16] | Potency [13] | max activation [18] -3.1% | Potency [19]

CCCC(C)C
inactive: Potency [1] | outcome [2] | Potency [15] | Potency [5] | Potency [6] | outcome [7] | Potency [9] | Potency [10] | outcome [11] | Potency [12] | Potency [16] | Potency [13] | Potency [17]

CCCCCCCCCCCCCCC1CO1 (stereo not given)
inactive: Potency [1] | outcome [2] | Potency [15] | Potency [4] | Potency [5] | Potency [6] | outcome [7] | outcome [8] | Potency [9] | outcome [11] | Potency [12] | Potency [16] | Potency [13] | Potency [14] | Potency [17]

CCCCCC/C=C/C=O
inactive: Potency [1] | outcome [2] | Potency [15] | Potency [4] | Potency [5] | Potency [6] | outcome [8] | Potency [9] | Potency [10] | outcome [11] | Potency [12] | Potency [16] | Potency [13] | Potency [14] | Potency [17]

Cn1c(=O)c2c(ncn2CC(O)CO)n(C)c1=O (stereo not given)
inactive: Potency [1] | outcome [2] | Potency [15] | Potency [3] | Potency [5] | Potency [6] | outcome [7] | Potency [9] | Potency [10] | outcome [11] | Potency [12] | Potency [16] | Potency [13] | Potency [14] | max activation [18] -1.09% | Potency [20] | Potency [19] | Potency [17]

NCc1ccccc1
active: Potency [17] 31.7 µM
inactive: Potency [1] | outcome [2] | Potency [15] | Potency [3] | Potency [5] | Potency [6] | outcome [7] | Potency [9] | outcome [11] | Potency [12] | Potency [13] | Potency [14]

Cc1ccc(C(N)=O)cc1N
inactive: Potency [1] | outcome [2] | Potency [3] | Potency [4] | Potency [5] | Potency [6] | Potency [10] | outcome [11] | Potency [12] | Potency [16] | Potency [13] | Potency [14] | Potency [17]
